Measurements from PubChem BioAssay.
The source made the active and inactive calls. Unless noted, how the calls were made is not given here.

How the values were obtained:
[1] = compounds binding Alexa647 anti-His antibody – biochemical, small-molecule microarray, 635 nm fluorescence, artefact control for SMM control protein annotation, primary screen (AID 1128); details: higher = more signal;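 further: score merges feature fluorescence with signal-to-noise for each printed compound spot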
[2] = test system: Human papillomavirus type 1a E7 protein (residues 1-88); experiment: HPV1a E7 small-molecule binders, primary screen, biochemical, small-molecule microarray, residues 1-88, 635 nm (AID 1129); details: small-molecule microarray binding, fluorescence 635 nm; higher = more signal
[3] = target: Focal adhesion kinase 1 (Homo sapiens) (UniProt Q05397); experiment: PTK2 protein binding on printed compound slides – biochemical, small-molecule microarray, 635/667 nm fluorescence, BSA, DTT, primary screen (AID 1130); details: 635 nm fluorescence, higher = more signal;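 further: composite of spot emission at 667 nm and signal to noise over triplicate slides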
[4] = test system: Fibrinogen (Alexa647-labelled); experiment: Alexa647-fibrinogen binding to printed small molecules – biochemical, small-molecule microarray, 635/667 nm fluorescence, artefact control for SMM control-protein annotation, profiling panel (AID 1131); details: fibrinogen-A647 binding fluorescence, higher = more signal;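 further: z-score merges 667 nm fluorescence with per-spot signal-to-noise over triplicate slides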
[5] = target: Follistatin (Homo sapiens) (UniProt P19883); experiment: FST protein binding to printed compounds – biochemical, small-molecule microarray, 635/667 nm fluorescence, primary screen (AID 1132); details: 635 nm fluorescence, higher = more signal
[6] = target: Fibroblast growth factor 2 (Homo sapiens) (UniProt P09038); experiment: basic fibroblast growth factor binding to printed compounds – biochemical, small-molecule microarray, 635/667 nm fluorescence, primary screen (AID 1133); details: FGF2, fluorescence 635/667, higher = more signal
[7] = JC-1 mitochondrial potential readout, lung cancer cells – cell-based, A549, JC-1 fluorescence, basal, 24 h, 100 nL, profiling panel (AID 1138); details: higher = more signal;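 further: A549 lung adenocarcinoma cells under basal conditions with no added stimulus; test concentration not given here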
Lefty1 = Lefty1 protein binding to printed compounds – biochemical, small-molecule microarray, 635/667 nm fluorescence, primary screen (AID 1139); details: fluorescence 635/667, higher = more signal
[8] = test system: wheat germ agglutinin (Triticum aestivum), Alexa647-labelled; experiment: Alexa647-WGA lectin binding to printed small molecules – biochemical, small-molecule microarray, 635/667 nm fluorescence, artefact control for SMM control-protein annotation, profiling panel (AID 1140); details: WGA-A647 binding, 635 nm fluorescence, higher = more signal;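 further: score merges 667 nm feature emission with signal to noise over triplicate slides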
[9] = target: Luciferin 4-monooxygenase (Photinus pyralis) (UniProt P08659); experiment: inhibition of purified Photinus pyralis luciferase – biochemical, luminescence, purified enzyme, 2006 set, primary screen (AID 1141); details: purified firefly luciferase, SteadyGlo luminescence, 30 min; higher = more signal, called active from +8 up or from −8 down;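 further: cell-free assay with purified firefly luciferase at 100 ng per well in PBS; test concentration not given here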
[10] = test system: Wnt5a (protein binding on small-molecule microarray); experiment: small molecules binding Wnt5a protein – biophysical, small-molecule microarray, 635/667 nm fluorescence, primary screen (AID 1142); details: 635 nm fluorescence, higher = more signal;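 further: fluorescence read at 667 nm with signal to noise per printed feature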
[11] = ATP-based viability of Huh7 replicon cells – cell-based, CellTiter-Glo luminescence, basal, 48 h, cytotoxicity control for HCV replication inhibitor project, primary screen (AID 1143); details: higher = more signal, called active from +8 up or from −8 down;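 further: Huh7 hepatoma cells carrying a hepatitis C replication reporter with no stimulus; test concentration not given here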
[12] = Pseudomonas biofilm growth suppression – PAO1 strain, BacTiter-Glo luminescence, LB-PBS, primary screen (AID 1144); details: P. aeruginosa PAO1 biofilm, 12 h, higher = more signal
[13] = basal CRE-LacZ reporter activity in PC12 – cell-based, unstimulated, primary screen (AID 1145); details: no forskolin, luminescence, 4.5 h, higher = more signal, called active from +8 up or from −8 down
[14] = forskolin-driven CRE-LacZ activity in PC12 – cell-based, CRE-LacZ reporter, forskolin-stimulated, primary screen (AID 1146); details: luminescence, 4.5 h, higher = more signal, called active from +8 up or from −8 down;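 further: PC12 cells with 6xCRE LacZ reporter stimulated by forskolin 10 µM; beta-galactosidase reporter signal reflecting CREB driven transcription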
[15] = target: Streptavidin (Streptomyces avidinii) (UniProt P22629); experiment: compounds binding control protein streptavidin – biophysical, small-molecule microarray, 635/667 nm fluorescence, artefact control for SMM compound annotation, primary screen (AID 1147); details: higher = more signal;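 further: signal reflects streptavidin binding to arrayed compounds as a control protein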
[16] = probe aInhba binding on compound microarray – biochemical, small-molecule microarray, 635/667 nm fluorescence, primary screen (AID 1148); details: higher = more signal;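 further: score merges 667nm spot fluorescence with signal-to-noise for antibody binding to printed compounds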
Torsin-1A (Homo sapiens) [17] = target: Torsin-1A (Homo sapiens) (UniProt O14656); experiment: TOR1A wild-type binding on microarray – cell lysate, small-molecule microarray, lysate, 635/667 nm, primary screen (AID 1149); details: COS7 hTOR1A-WT lysate, 635 nm fluorescence, higher = more signal
Torsin-1A (Homo sapiens) [18] = target: Torsin-1A (Homo sapiens) (UniProt O14656); experiment: torsin A mutant lysate binding on microarrays – cell lysate, small-molecule microarray, COS7 lysate, 635/667 nm fluorescence, primary screen (AID 1150); details: COS7 hTOR1A mutant lysate, 635 nm fluorescence, higher = more signal;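 further: score pools 667 nm emission and signal to noise measuring lysate protein binding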
[19] = test system: Sonic hedgehog protein (Shh); experiment: Sonic hedgehog microarray binding compounds – biochemical, small-molecule microarray, 635/667 nm fluorescence, primary screen (AID 1151); details: 635 nm fluorescence, higher = more signal;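 further: Shh protein binding to compounds spotted on small-molecule microarray slides; score combines spot fluorescence intensity with signal-to-noise across triplicate slides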

Sequence of Fibroblast growth factor 2 (Homo sapiens) (P09038 whole entry, looked up): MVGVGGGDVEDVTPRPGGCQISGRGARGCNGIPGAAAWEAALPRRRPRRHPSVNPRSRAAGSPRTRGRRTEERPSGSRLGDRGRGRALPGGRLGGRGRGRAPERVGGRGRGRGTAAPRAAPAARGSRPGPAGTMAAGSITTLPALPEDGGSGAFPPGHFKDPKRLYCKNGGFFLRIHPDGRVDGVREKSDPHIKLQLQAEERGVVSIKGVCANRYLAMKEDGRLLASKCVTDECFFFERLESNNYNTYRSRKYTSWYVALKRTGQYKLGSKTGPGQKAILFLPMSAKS
Sequence of Focal adhesion kinase 1 (Homo sapiens) (Q05397 whole entry, looked up): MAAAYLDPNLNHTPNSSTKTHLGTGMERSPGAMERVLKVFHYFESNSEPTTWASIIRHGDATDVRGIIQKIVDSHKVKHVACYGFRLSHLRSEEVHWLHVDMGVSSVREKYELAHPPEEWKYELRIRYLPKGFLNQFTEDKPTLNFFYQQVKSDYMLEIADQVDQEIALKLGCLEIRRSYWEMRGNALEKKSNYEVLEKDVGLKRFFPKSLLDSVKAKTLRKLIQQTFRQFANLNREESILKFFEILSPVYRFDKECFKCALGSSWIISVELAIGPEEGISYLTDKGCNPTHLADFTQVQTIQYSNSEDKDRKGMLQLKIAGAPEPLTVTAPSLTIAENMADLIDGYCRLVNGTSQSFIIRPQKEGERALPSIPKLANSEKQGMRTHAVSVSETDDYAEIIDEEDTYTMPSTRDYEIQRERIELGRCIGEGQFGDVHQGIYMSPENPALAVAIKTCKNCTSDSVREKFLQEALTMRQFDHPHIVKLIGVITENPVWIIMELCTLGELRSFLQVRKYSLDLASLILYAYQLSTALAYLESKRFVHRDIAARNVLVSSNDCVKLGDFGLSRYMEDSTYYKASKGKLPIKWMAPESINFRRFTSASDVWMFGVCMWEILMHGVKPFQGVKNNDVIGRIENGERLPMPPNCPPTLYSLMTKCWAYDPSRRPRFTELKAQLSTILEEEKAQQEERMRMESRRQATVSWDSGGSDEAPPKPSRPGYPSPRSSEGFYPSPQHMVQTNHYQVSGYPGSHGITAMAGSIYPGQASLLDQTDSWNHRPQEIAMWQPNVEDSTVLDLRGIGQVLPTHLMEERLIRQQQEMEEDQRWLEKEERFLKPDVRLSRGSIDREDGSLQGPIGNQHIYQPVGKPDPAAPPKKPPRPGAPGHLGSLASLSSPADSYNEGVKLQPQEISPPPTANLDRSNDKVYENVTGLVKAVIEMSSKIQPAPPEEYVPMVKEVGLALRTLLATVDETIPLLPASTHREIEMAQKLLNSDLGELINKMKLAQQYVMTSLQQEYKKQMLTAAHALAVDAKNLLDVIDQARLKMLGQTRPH
Sequence of Torsin-1A (Homo sapiens) (O14656 whole entry, looked up): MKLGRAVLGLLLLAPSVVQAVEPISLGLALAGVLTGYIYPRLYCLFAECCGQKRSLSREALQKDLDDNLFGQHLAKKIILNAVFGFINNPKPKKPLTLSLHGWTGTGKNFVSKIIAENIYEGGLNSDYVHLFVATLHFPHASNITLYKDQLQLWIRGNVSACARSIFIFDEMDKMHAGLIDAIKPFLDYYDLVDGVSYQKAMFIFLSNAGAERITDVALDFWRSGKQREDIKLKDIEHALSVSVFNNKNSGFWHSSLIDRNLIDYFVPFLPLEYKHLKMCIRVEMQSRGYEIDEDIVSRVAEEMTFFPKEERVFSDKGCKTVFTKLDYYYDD
Sequence of Streptavidin (Streptomyces avidinii) (P22629 whole entry, looked up): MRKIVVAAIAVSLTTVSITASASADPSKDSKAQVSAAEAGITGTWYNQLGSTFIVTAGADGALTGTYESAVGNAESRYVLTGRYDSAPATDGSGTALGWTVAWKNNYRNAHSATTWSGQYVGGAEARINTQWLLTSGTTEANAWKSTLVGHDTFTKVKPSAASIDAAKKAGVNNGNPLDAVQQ
Sequence of Luciferin 4-monooxygenase (Photinus pyralis) (P08659 whole entry, looked up): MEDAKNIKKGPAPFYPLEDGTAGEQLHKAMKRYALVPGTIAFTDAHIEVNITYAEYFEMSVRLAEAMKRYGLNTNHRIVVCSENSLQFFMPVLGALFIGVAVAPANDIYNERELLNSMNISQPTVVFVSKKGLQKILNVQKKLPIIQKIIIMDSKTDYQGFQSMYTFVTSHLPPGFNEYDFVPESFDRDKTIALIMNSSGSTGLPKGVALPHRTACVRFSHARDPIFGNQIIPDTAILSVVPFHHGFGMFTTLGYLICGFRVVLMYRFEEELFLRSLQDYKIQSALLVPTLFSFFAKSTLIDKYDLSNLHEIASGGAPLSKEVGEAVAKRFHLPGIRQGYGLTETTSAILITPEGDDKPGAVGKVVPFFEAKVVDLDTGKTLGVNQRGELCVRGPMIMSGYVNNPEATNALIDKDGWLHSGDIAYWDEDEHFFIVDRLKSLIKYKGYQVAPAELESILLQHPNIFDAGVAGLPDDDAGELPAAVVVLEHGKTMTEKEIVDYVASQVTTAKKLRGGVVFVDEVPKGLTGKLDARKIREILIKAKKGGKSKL
Sequence of Follistatin (Homo sapiens) (P19883 whole entry, looked up): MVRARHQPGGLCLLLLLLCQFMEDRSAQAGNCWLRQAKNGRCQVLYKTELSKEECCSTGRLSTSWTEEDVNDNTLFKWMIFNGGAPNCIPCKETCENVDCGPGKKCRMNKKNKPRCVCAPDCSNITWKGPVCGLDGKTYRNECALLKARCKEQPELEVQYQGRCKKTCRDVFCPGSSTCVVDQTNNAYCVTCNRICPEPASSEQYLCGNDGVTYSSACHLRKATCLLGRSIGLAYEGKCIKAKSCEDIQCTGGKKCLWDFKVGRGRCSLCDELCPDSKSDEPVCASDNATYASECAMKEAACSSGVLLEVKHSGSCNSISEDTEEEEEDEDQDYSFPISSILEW

Row | SMILES | composite z-score [1] | composite z-score [2] | composite z-score [3] | composite z-score [4] | composite z-score [5] | composite z-score [6] | z-score [7] | composite z-score (Lefty1) | composite z-score [8] | z-score [9] | composite z-score [10] | z-score [11] | z-score [12] | z-score [13] | z-score [14] | composite z-score [15] | composite z-score [16] | composite z-score (Torsin-1A (Homo sapiens) [17]) | composite z-score (Torsin-1A (Homo sapiens) [18]) | composite z-score [19]
1 | Cc1ccc(N2C(=O)c3ccccc3[C@@H](C(=O)NCCCN(C)C)[C@@H]2c2ccc(CO)cc2)nc1 | 2.06 | 0.232 | -0.736 | 0.442 | 0.115 | -0.189 | -0.0107 | -0.978 | -0.0618 | 0.775 (inactive) | -0.198 | 0.492 (inactive) | 0.252 (inactive) | 0.208 (inactive) | -1.35 (inactive) | 0.0893 | -0.477 | 0.276 | 0.011 | 0.0381
2 | O=C1C2C=CC(C(O)C3CC=CCC3)N(Nc3ccccc3)C2C(=O)N1c1ccccc1 (stereo not given) | 0.41 | 1.21 | 1.17 | 0.944 | 1.27 | 0.119 | -1.15 | 0.135 | 0.458 | -0.313 (inactive) | -0.0727 | -2.74 (inactive) | -0.879 (inactive) | 0.426 (inactive) | 0.305 (inactive) | 0.801 | 0.292 | -0.235 | 0.687 | -0.143
3 | CCOC(=O)C=Cc1cccc(C)c1O | 0.0346 | -0.0448 | 0.617 | 0.252 | 0.208 | 0.0326 | -1.56 | -0.0408 | -0.399 | -9.24 (active) | -0.0909 | -4.73 (inactive) | -1.02 (inactive) | 0.472 (inactive) | -0.631 (inactive) | -0.259 | -0.0375 | 0.299 | 0.777 | 0.219
4 | CCOC(=O)C1=C[C@@H](C(C)C)N(S(=O)(=O)c2ccc(C)cc2)[C@H]1c1ccc(C(F)(F)F)cc1 | 0.922 | 1.22 | 0.224 | 0.975 | 0.929 | 0.604 | 2.67 | 0.895 | 0.909 | 0.612 (inactive) | 0.418 | -3.82 (inactive) | 0.803 (inactive) | 0.939 (inactive) | -1.13 (inactive) | 0.908 | -0.12 | 0.505 | 0.682 | 0.217
5 | COc1ccc([Si](C)(C)[C@@H]2[C@@H](CCO)O[C@]3(C(=O)N(Cc4cccc(NC(=O)[C@H](C)O)c4)c4ccccc43)[C@H]2C)cc1 | 1.76 | 1.2 | 0.642 | 0.694 | 0.393 | 0.957 | -1.52 | 0.486 | 0.743 | -0.355 (inactive) | 0.736 | -8.02 (active) | -1.07 (inactive) | 10.2 (active) | -1.88 (inactive) | 0.887 | -0.128 | 0.23 | 0.97 | 0.533
6 | NC(=O)[C@@]1(Cc2ccccc2)COC(c2ccc(OCCCO)cc2)=N1 | 1.19 | -0.974 | 0.0264 | -0.979 | -0.0248 | 0.387 | -0.244 | 0.0016 | 0.523 | -4.28 (inactive) | 0.0546 | 0.257 (inactive) | 0.126 (inactive) | 2.24 (inactive) | -1.34 (inactive) | -0.504 | 0.105 | -0.475 | 0.709 | -0.429
7 | CC(C)[Si]1(C(C)C)OCc2cc(C3CC3)nc(-c3ccc(Oc4ccccc4)cc3)c21 | -0.33 | -1.1 | -0.0826 | -0.753 | -0.538 | -0.206 | 0.546 | -0.365 | -0.596 | -0.311 (inactive) | -0.223 | -1.03 (inactive) | -0.823 (inactive) | -0.113 (inactive) | 0.0211 (inactive) | -0.502 | -0.0604 | 0.726 | -1.07 | -0.241
8 | COCCCNC(=O)[C@@H]1c2ccccc2C(=O)N(C(C)C)[C@H]1c1ccc(CO)cc1 | -0.255 | -0.264 | 0.37 | -0.335 | 0.681 | 0.105 | 0.448 | -0.109 | -0.199 | -0.604 (inactive) | 0.389 | -0.293 (inactive) | 0.701 (inactive) | -0.179 (inactive) | 0.312 (inactive) | -0.337 | -0.045 | -0.17 | 0.0072 | 0.499
9 | CCCCN1CC=CC23O[C@@H]4/C=C\CCCOC(=O)C4[C@H]2C(=O)N(CCO)[C@@H]3C1=O (stereo not given in full) | 1.3 | 0.0166 | 0.101 | -1.25 | -1.03 | -1.33 | -0.655 | -0.832 | -0.724 | 1.19 (inactive) | -0.703 | -0.211 (inactive) | -1.29 (inactive) | -0.48 (inactive) | -0.681 (inactive) | -1.6 | -0.128 | -2.13 | -1.59 | -0.214
10 | CCCCNC(=O)c1ccc(C#CC(C)(C)C)c(OC(C)=O)c1 | 0.213 | 0.712 | 0.797 | 0.587 | 0.665 | 0.553 | -0.895 | 0.777 | 0.64 | 0.856 (inactive) | 0.0744 | -1.7 (inactive) | -0.245 (inactive) | 1.78 (inactive) | -0.512 (inactive) | 1.01 | -0.21 | 0.121 | 0.686 | 0.804
